From PubChem
This is one part of a sample in which hits are shown more often than they occur.
PD-1 reverse act: activators reversing PD-1 mediated T-cell inhibition, primary screen, luminescence, primary human CD4 T cells, PD-L1 beads | 29,000 tested, under 10 active | activation, % (no concentration beside the values) | CellTiter-Glo 96 h; call rule not given here;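 note: 0% = median vehicle wells and 100% = positive control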
STK33 inh: STK33 kinase inhibitors, primary screen, biochemical, luminescence, ADP-Glo, MBP substrate. hit rate 0.44% among 27,000. AID 2322, 2010. Serine/threonine-protein kinase 33 (Homo sapiens), Q9BYT3. inhibition, % at 12.5 µM; in the data active = inhibition above about 20%; inconclusive = no clear call, values can overlap the other calls
Target sequence (Q9BYT3 whole entry, looked up): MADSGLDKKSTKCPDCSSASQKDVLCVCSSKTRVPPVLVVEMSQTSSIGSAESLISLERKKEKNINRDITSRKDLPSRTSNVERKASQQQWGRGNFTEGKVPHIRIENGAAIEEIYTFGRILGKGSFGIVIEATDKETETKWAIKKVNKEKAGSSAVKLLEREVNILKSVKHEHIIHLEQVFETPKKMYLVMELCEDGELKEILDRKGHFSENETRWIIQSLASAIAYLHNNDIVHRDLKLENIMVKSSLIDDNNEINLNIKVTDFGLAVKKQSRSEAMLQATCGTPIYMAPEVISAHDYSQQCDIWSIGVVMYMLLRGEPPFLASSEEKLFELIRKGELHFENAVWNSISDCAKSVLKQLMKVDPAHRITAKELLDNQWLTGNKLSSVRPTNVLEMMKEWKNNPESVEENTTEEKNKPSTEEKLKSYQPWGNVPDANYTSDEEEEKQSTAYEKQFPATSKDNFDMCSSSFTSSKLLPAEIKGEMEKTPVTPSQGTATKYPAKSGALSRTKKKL
NOMO-1 viab: NOMO-1 AML cell viability reduction, primary screen, STK33 inhibitor project, CellTiter-Glo luminescence; NOMO-1 AML viability, 72 h; inhibition, % (concentration not given with the values); hit rate 7.5% among 37,000; AID 2330, 2010; in the data active = inhibition above about 80%; inconclusive = no clear call, values can overlap the other calls
Starred values were filed as active, the others as inactive; ? = inconclusive; · = no result given.

SMILES | PD-1 reverse act | STK33 inh | NOMO-1 viab
CCc1ccc(CCC(=O)Nc2ccc3ccccc3c2)o1 | -3.7 | 2.3 | 6.5
CN1CCN(C(=O)CN(c2cccc([N+](=O)[O-])c2)S(C)(=O)=O)CC1 | 3.7 | 9.4 | 26.2
C[C@H]1CN([C@@H](C)CO)C(=O)Cc2cc(NC(=O)Nc3cccc4ccccc34)ccc2O[C@@H]1CN(C)Cc1ccncc1 | 2.7 | -1.0 | 15.7
c1ccc(-c2ccc3c4ccccc4cc-3o2)cc1 | -0.4 | · | 106.2*
O=C(COc1ccccc1[N+](=O)[O-])Nc1ccccc1N1CCN(C(=O)c2ccccc2)CC1 | · | 6.0 | 31.2
O=C(CSc1nc(O)cc(=O)n1-c1ccccc1)Nc1ccccc1 | · | 2.0 | ·
C[C@H]1CN([C@@H](C)CO)C(=O)c2cccc(NS(=O)(=O)c3ccccc3)c2O[C@@H]1CN(C)Cc1ccc(C(=O)Nc2ccccc2N)cc1 | -2.4 | · | ?
O=C(Nc1ccc(OCc2nc3ccccc3s2)cc1)c1ccc(Cl)cc1 | -1.3 | -1.5 | 18.2
O=c1cc(-c2ccccc2)nc2scc(-c3ccc(Cl)cc3)n12 | -0.1 | · | -12.8
C[C@@H]1CN([C@@H](C)CO)C(=O)c2cc(NS(=O)(=O)c3cccs3)ccc2O[C@@H]1CN(C)Cc1ccc(C(=O)Nc2ccccc2N)cc1 | -3.1 | · | 111.3*
C[C@@H]1CN([C@@H](C)CO)C(=O)c2cccc(NC(=O)c3ccc(-c4nccs4)cc3)c2O[C@@H]1CN(C)Cc1ccc(C(=O)O)cc1 | · | · | -18.5
Fc1ccccc1CSc1nnc(-c2cccnc2)n1Cc1ccco1 | -0.9 | -3.5 | 5.0
Cc1c(C)c(C)c(CSc2ccccn2)c(C)c1C | 0.8 | · | 32.7
C[C@@H]1CN([C@H](C)CO)C(=O)c2cccc(NS(=O)(=O)c3ccc(F)cc3)c2O[C@@H]1CN(C)Cc1ccc(C(=O)Nc2ccccc2N)cc1 | -2.3 | · | 127.3*
C[C@H](CO)N1C[C@H](C)[C@H](CN(C)C(=O)Nc2ccc(C(F)(F)F)cc2)Oc2c(NC(=O)NC3CCCCC3)cccc2C1=O | -4.0 | · | 105.7*
C[C@@H]1CN([C@H](C)CO)C(=O)c2cc(NC(=O)C3CC3)ccc2O[C@H]1CN(C)C(=O)Nc1cccc2ccccc12 | · | · | 11.6
O=C(CSc1nc2ccc(C(=O)c3ccccc3)cc2[nH]1)Nc1cccc(Cl)c1 | 1.6 | 4.8 | 29.9
Cc1ccc(S(=O)(=O)Nc2ccc3c(c2)C(=O)N([C@H](C)CO)C[C@H](C)[C@@H](CN(C)Cc2ccc4c(c2)OCO4)O3)cc1 | -0.1 | · | 17.2
CCOC(=O)c1ccccc1NC(=O)COc1ccccc1Br | -0.2 | -1.6 | -10.0
Cc1cc(C)cc(-c2nc3cc(NC(=O)COc4ccccc4[N+](=O)[O-])ccc3o2)c1 | -0.7 | 5.7 | 33.7
C[C@H](CO)N1C[C@H](C)[C@H](CN(C)Cc2ccc(C(=O)O)cc2)Oc2ccc(NC(=O)C3CC3)cc2CC1=O | 3.6 | 1.2 | -3.0
C[C@@H]1CN([C@@H](C)CO)C(=O)c2cccc(NC(=O)Nc3ccc4c(c3)OCO4)c2O[C@@H]1CN(C)Cc1ccc(C(=O)Nc2ccccc2N)cc1 | -1.6 | · | 141.6*
C[C@H](CO)N1C[C@H](C)[C@@H](CN(C)C(=O)Nc2ccc(C(F)(F)F)cc2)Oc2ccc(N(C)C)cc2C1=O | -0.6 | · | 16.0
C[C@H]1CN([C@@H](C)CO)C(=O)Cc2cc(NC(=O)Nc3ccc(C(F)(F)F)cc3)ccc2O[C@@H]1CN(C)Cc1ccc2c(c1)OCO2 | · | 0.8 | 5.3
C[C@@H]1CN([C@H](C)CO)C(=O)c2cc(NC(=O)C3CCCCC3)ccc2O[C@H]1CN(C)Cc1ccncc1 | -0.5 | 1.5 | 1.9
SMILES | PD-1 reverse act | STK33 inh | NOMO-1 viab
C[C@@H]1CCCCO[C@H](CN(C)C(=O)C2CCCCC2)[C@@H](C)CN([C@H](C)CO)C(=O)c2cc(NS(=O)(=O)c3ccc(Cl)cc3)ccc2O1 | · | 2.9 | 33.8
CCn1nc(C)c(NC(=S)NCc2ccco2)c1C | 3.2 | -0.1 | 24.5
O=C(CN1CC(=O)Oc2ccccc21)Nc1ccc(O)cc1 | -4.2 | · | 111.1*
C[C@@H]1CN([C@@H](C)CO)C(=O)c2cc(NS(=O)(=O)c3ccc(Cl)cc3)ccc2O[C@@H]1CN(C)Cc1ccc(Oc2ccccc2)cc1 | · | · | 113.5*
Cc1ccc(S(=O)(=O)Nc2ccc3c(c2)C(=O)N([C@H](C)CO)C[C@H](C)[C@@H](CN(C)C(=O)Nc2ccc(C(F)(F)F)cc2)OCCCC[C@@H](C)O3)cc1 | · | 0.3 | 69.4
C[C@@H]1CN([C@H](C)CO)C(=O)Cc2cc(NC(=O)c3ccncc3)ccc2O[C@@H]1CN(C)Cc1ccc(C(=O)Nc2ccccc2N)cc1 | 0.2 | · | 61.2
Cc1cccc(NC(=O)c2ccccc2NC(=O)COc2cccc([N+](=O)[O-])c2)c1C | -8.2 | 0.8 | 105.4*
C[C@@H]1CN([C@H](C)CO)C(=O)Cc2cc(NS(=O)(=O)c3ccc(F)cc3)ccc2O[C@H]1CN(C)Cc1ccncc1 | · | -1.3 | 5.9
C[C@H](CO)N1C[C@H](C)[C@H](CN(C)Cc2ccc(C(=O)Nc3ccccc3N)cc2)Oc2ccc(NC(=O)Nc3cccc4ccccc34)cc2CC1=O | -5.2 | · | 141.3*
C[C@@H]1CCCCO[C@@H](CN(C)CC2CCCCC2)[C@@H](C)CN([C@H](C)CO)C(=O)c2cc(NC(=O)Nc3ccc(C(F)(F)F)cc3)ccc2O1 | -4.2 | 4.8 | 117.0*
C[C@@H]1CN([C@H](C)CO)C(=O)c2cccc(NC(=O)Nc3ccc(F)cc3)c2O[C@@H]1CN(C)Cc1ccc(Cl)c(Cl)c1 | -1.3 | · | 30.6
C[C@H](CO)N1C[C@H](C)[C@H](CN(C)Cc2ccc(-c3ccccc3)cc2)Oc2ccc(NC(=O)Nc3ccccc3)cc2CC1=O | 0.7 | 1.2 | 113.0*
C[C@@H]1CN([C@@H](C)CO)C(=O)c2cccc(NC(=O)c3ccncc3)c2O[C@@H]1CN(C)Cc1ccc(C(=O)Nc2ccccc2N)cc1 | -0.5 | · | 127.7*
C[C@@H]1CN([C@H](C)CO)C(=O)Cc2cc(NC(=O)Nc3ccccc3)ccc2O[C@@H]1CN(C)Cc1ccc(C(=O)Nc2ccccc2N)cc1 | -0.4 | · | 107.8*
COc1cc2c(c(N)c1OC)C(=O)/C(=C/c1cc(C)c(O)c(C)c1)C2 | -11.3 | 5.8 | 97.1*
C[C@@H]1CN([C@H](C)CO)C(=O)c2cc(NC(=O)Cc3ccccc3)ccc2O[C@H]1CN(C)Cc1ccncc1 | -0.3 | 0.3 | 10.5
C[C@@H]1CN([C@@H](C)CO)C(=O)c2cc(NC(=O)C3CC3)ccc2O[C@H]1CN(C)Cc1ccc(Oc2ccccc2)cc1 | -0.9 | · | 47.4
Nc1nc(CSc2ccccn2)nc(Nc2ccccc2)n1 | · | 1.1 | 18.8
